The campaign covered roughly 310,000 compounds. About 11,000 (3.5%) were called active. Another 8% or so got no clear call; they are omitted. This is one part of a sample in which actives are shown more often than they occur. The call rests on the fitted dose curve; in most records, active means well fitted inhibition curve with a large enough effect; inconclusive means small, poorly fitted or top-dose-only effect, or effect the other way; inactive means flat fitted curve, though single readings scatter.
Test: VP16 counterscreen qHTS for inhibitors of ROR gamma transcriptional activity;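 further: Gal4-VP16 expression switched on by copper sulfate through the metallothionein promoter; nearly all actives have a fitted effect of over 50% in size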
Conditions: Drosophila S2 Gal4-VP16 UAS-luciferase, luminescence, 20 h; series mostly up to 53.6 µM; activity, negative = inhibition: at the top concentration
Excerpt: NIH Molecular Libraries Probe Production Network [MLPCN]
NIH Chemical Genomics Center [NCGC]
Assay Provider: Dan Littman, New York University
The retinoic acid-related orphan receptor (ROR) gamma is a transcription factor that has a central role in the differentiation of Th17 cells, a subset of T helper cells that secrete the inflammatory cytokines IL-17, IL-17F, and IL-22. Th17 cells have been implicated in graft versus host disease, autoimmune disease and asthma. ROR gamma is induced in naive T helper cells in the presence of TGF-beta combined with IL-6, IL-21, or IL-23, and thereafter directs the expression of the Th17 lineage cytokines. To identify nonspecific inhibitors, a Drosophila Schneider cell line was stably transfected with two vectors: a gene expressing a fusion of the Gal4 DNA binding domain and VP16 transactivation domain under the control of the metallothionine promoter and a Photinus luciferase reporter regulated by the Gal4 binding site enhancer, UAS. […] Small molecule inhibitors that inhibit components common to the RORgt and VP16 assays, such as the Gal4 DNA binding domain or the UAS luciferase reporter, will be active in both assays and thus scored as nonspecific.
For screening, 600 cells in 4 uL/well were dispensed into white solid 1536-well plates (Grenier) using a solenoid-based dispenser. Following transfer of 23 nL compound or DMSO vehicle by a pin tool, the plates were incubated 1 hr at ambient temperature, and 1 uL/well copper sulfate (700 uM final concentration) was added. The plates were centrifuged 15 s at 1000 RPM and incubated 20 hr at ambient temperature. After addition of 1.5 uL Photinus luciferase detection reagent, the plates were incubated 10 min at ambient temperature and then read by a ViewLux (Perkin Elmer) to detect luminescence.
On the % scale 0 is the no-effect control and ±100 the full control effect; potency means the concentration at half of the fitted maximal effect.

SMILES	activity, negative = inhibition	Potency
COc1ccc(C)cc1N(C(=O)Cn1nnc(-c2ccc(C)o2)n1)C(C(=O)NC1CCCC1)c1ccncc1 (centres undefined)	12.3% (inactive)	–
CN1C(=O)CN2CCc3ccccc3C2c2cc(Cl)ccc21 (centres undefined)	-3.01% (inactive)	–
O=C(NC1CCCC1)C(c1c(F)cccc1Cl)N(C(=O)c1csnn1)C1CC1 (centres undefined)	2.27% (inactive)	–
CCCC(=O)N(CCc1ccccc1)Cc1nc2ccccc2c(=O)[nH]1	-2.29% (inactive)	–
COc1ccc(C(=O)Nc2ccccc2C(=O)NCc2ccco2)cc1	5.86% (inactive)	–
O=C(Cc1ccccc1)Nc1ccc(C(=O)Nc2ccccc2C(=O)O)cc1	5.24% (inactive)	–
CS(=O)(=O)c1ccc2nc(NC(=O)c3ccc(N4CCCC4=O)cc3)sc2c1	-7.58% (inactive)	–
O=C(NCCc1ccccc1)c1ccc2c(c1)N(Cc1ccccc1)CCS2	-10% (inactive)	–
CCc1ccc(NC(=O)N2CCc3ccccc3C2)cc1	4.84% (inactive)	–
Cc1cc(C)nc(S/C=C/C(=O)c2ccccc2)n1	–	3.55 µM (active)
S=c1[nH]nc(-c2ccncc2)n1/N=C/c1ccccc1Cl	2.33% (inactive)	–
O=C(Nc1cccc(Cl)c1)Nc1nnc(-c2ccccc2)o1	-17.2% (inactive)	–
Cc1cccn2c(=O)c3cc(C(=O)NCCN4CCOCC4)c(=N)n(Cc4cccnc4)c3nc12	-1.41% (inactive)	–
COc1cccc(N2CCN(c3ccc4nnc(CCC(=O)N5CCN(C)CC5)n4n3)CC2)c1	-6.09% (inactive)	–
O=[N+]([O-])c1ccc2c(c1)Nc1nc3ccccc3nc1N2	5.07% (inactive)	–
CCc1ccc2c(c1)C(c1ccc([N+](=O)[O-])cc1)=NNC(c1ccccc1)=N2	20.7% (inactive)	–
CCOc1ccc(NC(=O)C(C)N2C(=O)c3ccccc3C2=O)cc1 (centres undefined)	-3.04% (inactive)	–
Cc1cccc(C)c1NC(=O)C(Cl)C(=O)c1ccccc1 (centres undefined)	–	22.4 µM (active)
COc1cccc(-c2nc(CS(=O)CC(=O)NCc3ccc(F)cc3)c(C)o2)c1 (centres undefined)	-0.425% (inactive)	–
COc1ccc(N)c(OC)c1	-2.22% (inactive)	–
Cc1cccc(CCNS(=O)(=O)c2ccc3c(c2)NC(=O)CO3)c1	10.3% (inactive)	–
CCOC(=O)c1ccc(NC(=O)c2cc(=O)[nH]c3ccccc23)cc1	-1.66% (inactive)	–
CC1CCN(c2ccc(S(=O)(=O)Nc3cc(C(=O)O)cc(C(=O)O)c3)cc2[N+](=O)[O-])CC1	-8.43% (inactive)	–
CC(C)CC(=O)NC(=S)NCc1ccccc1	–	10 µM (active)
COc1cccc2c(C)c(C(=O)O)[nH]c12	–	10 µM (active)
CSc1nc2ccc(S(=O)(=O)N3CCc4ccccc43)cc2s1	-40.6% (inactive)	–

SMILES	activity, negative = inhibition	Potency
COc1ccc(C(=O)NC2CC2)cc1OC1CCN(C/C=C/c2ccccc2)CC1	-1.34% (inactive)	–
CCOC(=O)c1ccccc1NC(=O)CC1Nc2ccccc2NC1=O (centres undefined)	-1.38% (inactive)	–
O=C(CNC(=O)C1COc2ccccc2O1)N/N=C/c1cc(Br)c(O)c(Br)c1 (centres undefined)	-0.0094% (inactive)	–
O=c1c2ccccc2nc(N/N=C/c2ccccc2)n1O	-13.5% (inactive)	–
CCc1cc(-c2n[nH]c(=S)n2CC(C)C)cs1	–	11.2 µM (active)
CCSc1nsc(NC(=O)Nc2ccccc2OC)n1	24.6% (inactive)	–
COc1ccc(N(Cc2ccc(N(C)C)cc2)C(=O)c2ccc(S(C)(=O)=O)cc2)cc1	3.23% (inactive)	–
Cc1ccc(NC(=S)N(CCCN2CCC(C)CC2)Cc2ccco2)cc1	2.2% (inactive)	–
CC(C)C[C@H]1CN=C(Nc2ccccc2)N1CC1CCCCC1	7.18% (inactive)	–
O=C1CSC(c2ccccc2)N1c1nc(-c2ccc(Cl)cc2Cl)cs1 (centres undefined)	-5.04% (inactive)	–
CC(C)(C)c1ccc(Cn2nnc3c(=O)[nH]c(C4CCCN(C(=O)c5ccco5)C4)nc32)cc1 (centres undefined)	-1.24% (inactive)	–
COc1c(Cl)cc(C(=O)Nc2ccc(Cl)cn2)cc1Cl	21.3% (inactive)	–
O=C(Nc1nc(-c2cccnc2)cs1)c1ccccc1F	5.72% (inactive)	–
CCOc1ccc(/C=N\NC(=O)c2c(C)nc3cc(C)ccn23)cc1	-13.1% (inactive)	–
COc1ccc2nc(C)cc(Nc3cccc(C(=O)O)c3)c2c1	-0.583% (inactive)	–
CC(C)c1ccc(NC(=O)Cn2ncc3ccccc32)cc1	2.09% (inactive)	–
CC(C)NC(=S)NN=C1CCCCCCCCCCC1	–	5.01 µM (active)
O=C(CN(c1cc(C(F)(F)F)ccc1Cl)S(=O)(=O)c1ccccc1)NCc1cccnc1	-0.095% (inactive)	–
COc1cccc(CNC(=O)Cn2c(=O)oc3cc(S(=O)(=O)N4CCCCC4)ccc32)c1	0.42% (inactive)	–
Cc1ccc(C(=O)N2CC(=O)Nc3ccc(F)cc3C2c2ccc(F)cc2)cc1 (centres undefined)	3.68% (inactive)	–
O=C(Nc1ccccc1-c1nc2ccccc2[nH]c1=O)c1cccs1	4.25% (inactive)	–
COc1cccc(/C=N/NC(=O)c2[nH]nc3c2CCc2ccccc2-3)c1O	–	0.794 µM (active)
c1ccc2cc3c(NCCN4CCOCC4)ccnc3cc2c1	–	12.6 µM (active)
CCOC(=O)c1cnc(-c2ccccc2)nc1Oc1ccc(C)cc1	-6.34% (inactive)	–
O=C(Nc1ccccc1F)c1ccc2c(c1)OCO2	-8.17% (inactive)	–
COc1ccccc1N1CC(C(=O)Nc2nnc(SCC(=O)NCC3CCCO3)s2)CC1=O (centres undefined)	-2.2% (inactive)	–

SMILES	activity, negative = inhibition	Potency
Cc1cc(=O)n2nc(N3CCC(C(=O)Nc4c(F)c(F)c(F)c(F)c4F)CC3)sc2n1	-2.93% (inactive)	–
Cc1ccc(S(=O)(=O)N(CC(O)CN2CCCCC2)c2cccc([N+](=O)[O-])c2)cc1 (centres undefined)	-0.0234% (inactive)	–
Cc1c(CNCCc2ccccc2)c(C(=O)O)c(C)n1-c1ccccc1	20.5% (inactive)	–
O=C(Nc1ccc(N2CCN(C(=O)c3ccccc3)CC2)c(Cl)c1)c1cccnc1	–	17.8 µM (active)
Cn1c(=O)oc2cc(S(=O)(=O)NCCC(=O)NCc3ccccc3Cl)ccc21	-0.339% (inactive)	–
CCCc1cc(C(=O)Nc2ccc(Cl)cn2)cs1	-25.9% (inactive)	–
COc1ccccc1CCNS(=O)(=O)c1cc2c3c(c1)C(C)C(=O)N3CCC2 (centres undefined)	1.36% (inactive)	–
Cn1cncc1COC(=O)c1ccc(Cl)cc1	-0.0903% (inactive)	–
CCOC(=O)CSc1nc2sc3c(c2c(=O)[nH]1)CC(C)(C)OC3	-4.44% (inactive)	–
CN(C)S(=O)(=O)c1ccc(NC(=O)COC(=O)c2n[nH]c3ccccc23)cc1	–	8.91 µM (active)
CCS(=O)(=O)N1Cc2ccccc2CC1C(=O)Nc1nc2ccc(F)cc2s1 (centres undefined)	–	11.2 µM (active)
COc1ccc(N2C(=O)C(Cc3ccccc3)NC2=S)cc1 (centres undefined)	2.35% (inactive)	–
CCOC(=O)C1(Cc2ccccc2C)CCCN(C(=O)c2ccc(COC)o2)C1 (centres undefined)	11.1% (inactive)	–
NS(=O)(=O)c1ccc(CCNC(=S)Nc2ccc(S(N)(=O)=O)cc2)cc1	-15.7% (inactive)	–
CCOC(=O)C1(Cc2ccccc2C)CCCN(C(=O)CN2C(=O)CSC2=O)C1 (centres undefined)	-7.58% (inactive)	–
COc1cccc(/C=N/Nc2ccc(Cl)nn2)c1	-15.1% (inactive)	–
COc1ccc(CNc2nccs2)cc1	-1.03% (inactive)	–
CC(C)(C)c1ccc(CCC2OCC(CN3CCOCC3)O2)cc1 (centres undefined)	–	4.47 µM (active)
CCOC(=O)C1CN(S(=O)(=O)c2ccc(OC)cc2)c2cc(Cl)ccc2O1 (centres undefined)	-20.3% (inactive)	–
O=C(CNC(=O)OCc1ccccc1)NC1CCCCNC1=O (centres undefined)	-9.12% (inactive)	–
CCOc1cc(/C=N/n2cnnc2)c(Br)cc1O	–	5.62 µM (active)
CCN(Cc1ccncc1)C(=O)CCc1ccccc1	2.93% (inactive)	–
O=C(NCc1ccccc1)c1onc(CSc2nc3ccccc3[nH]2)c1C(=O)NCc1ccccc1	-0.36% (inactive)	–
O=C(NNC1=NCCC1)c1cccc(S(=O)(=O)N2CCCCC2)c1	–	10 µM (active)
CCNC(=O)CCc1nc(-c2ccc(C)cc2)no1	4.81% (inactive)	–
Clc1cccc(CN2COc3c(cc(Cl)c4cccnc34)C2)c1	–	1.41 µM (active)

SMILES	activity, negative = inhibition	Potency
COc1cc(NC(=O)CSc2ccc(-c3cccnc3)nn2)cc(OC)c1	-0.546% (inactive)	–
Cc1ccccc1CNC(=O)CCC(=O)N1Cc2ccccc2Oc2ncccc21	-6.17% (inactive)	–
CCOc1ccccc1N1C(=O)CC(Sc2nccc(C)n2)C1=O (centres undefined)	–	17.8 µM (active)
CN(C)CCn1c(=S)[nH]c2ccc(Cl)cc2c1=O	-3.83% (inactive)	–
COc1ccc(CNC(=O)CCCn2nc(C)c([N+](=O)[O-])c2C)cc1	-10.7% (inactive)	–
CC1CC2=C(CC1/C=N/NC(N)=S)C(C)(C)CCC2 (centres undefined)	–	2.82 µM (active)
CSc1nc2ccccc2c(=O)n1Cc1ccc(F)cc1	7.17% [at 10 µM] (inactive)	–
NS(=O)(=O)c1ccc(CCNC(=O)c2nc(CS(=O)(=O)c3ccc(Cl)cc3)no2)cc1	0.186% (inactive)	–
CCOc1cccc(/C=N/NC(=S)NCCN2CCOCC2)c1O	–	2.24 µM (active)
CCOC(=O)c1ccccc1NC(=O)CSc1nc2ccccc2c(=O)[nH]1	-8.12% (inactive)	–
COc1ccc(C(C[N+](=O)[O-])n2nc(C)cc2C)cc1 (centres undefined)	–	10 µM (active)
Cc1ccc(C(=O)Nc2nnc(-c3cccs3)s2)cc1C	19.6% (inactive)	–
O=C(Nc1ccc(C(=O)N2CCCCC2)cc1)c1cccc([N+](=O)[O-])c1	19.8% (inactive)	–
O=C(CC1Nc2ccccc2NC1=O)Nc1ccccc1NC(=O)CC1Nc2ccccc2NC1=O (centres undefined)	-0.767% (inactive)	–
COc1ccc(CCNC(=O)CSCc2ccc(Br)cc2)cc1OC	1.85% (inactive)	–
CSCCC(NC(=O)c1cc([N+](=O)[O-])cc([N+](=O)[O-])c1)c1nc2ccccc2[nH]1 (centres undefined)	–	25.1 µM (active)
Cc1cc(C)cc(NC(=O)C2CCCN2S(=O)(=O)c2cccc3cccnc23)c1 (centres undefined)	0.608% (inactive)	–
Cc1ccc(CNC(=O)CCS(=O)(=O)c2ccc3c(c2)CC(C)N3C(=O)C2CC2)o1 (centres undefined)	-9.65% (inactive)	–
Cc1ccc(NC(=S)Nc2ncccc2C)c(C)c1	–	7.08 µM (active)
Cn1cccc1-c1nc2ccccc2n1C	-16.5% [at 10 µM] (inactive)	–
CCCCNC(=O)c1ccc(-n2c(=S)[nH]c3ccccc3c2=O)cc1	14.8% (inactive)	–
COc1cc(NC(=O)Nc2ccc(C)cc2)cc([N+](=O)[O-])c1	-24.4% (inactive)	–
Cc1ccc(NC(=O)c2c(NC(=O)CCC(=O)O)sc3c2CCCCC3)cc1	7.16% (inactive)	–
Cc1ccc(S(=O)(=O)CC(=O)Nc2nnc(C)s2)cc1	0.532% (inactive)	–
CCN1CCN(c2ccc(NC(=O)c3cnccn3)cc2)CC1	-0.768% (inactive)	–
COc1ccc(Oc2c(Cl)cnn(-c3ccccc3)c2=O)cc1	-16.5% (inactive)	–
